Inconclusive results are not listed. Activity calls are given as the source filed them. Unless noted, calls come from the whole dose curve; as a rule, active = well fitted curve in either direction with a large enough effect (not every such curve was filed as active); inconclusive = small, poorly fitted or top-dose-only effect, or another doubt; inactive = flat fitted curve, though single readings scatter.
Legend:
[1] = biological target: Lysosomal acid glucosylceramidase (Homo sapiens) (UniProt P04062); assay: Glucocerebrosidase-p2 (AID 348; in the data active = potency below about 10 µM; note: potency is the fitted concentration of half-maximal effect); conditions: purified GBA, blue fluorogenic substrate, 40 min
Procedure, shortened: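 Normal human glucocerebrosidase (0.2 nM) with blue fluorogenic substrate (80 uM final) in citrate/phosphate pH 5.9 with 10mM sodium taurocholate, 0.01% tween-20; 40 min RT, NaOH/glycine stop; fluorescence Ex 365/Em 440; AC50 from a titration from 0.6 nM upwards.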

[2] = AP1 Signaling Pathway (AID 357); conditions: ME-180 AP-1-bla reporter, EGF-induced, beta-lactamase ratio, 5 h; at 7.69 µM (top of the series) unless noted;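 note: ME-180 reporter cells stimulated with EGF at its EC50 level; % is set by controls: 0 for no effect and ±100 for the full control effect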
Procedure, shortened: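 Read-out was the 460nm/530nm emission ratio (excitation 405nm) after CCF4 loading for 2.5 hours at room temperature. Cells carried an AP-1-driven beta-lactamase reporter, were stimulated with EC50 EGF plus compound for 5 hours, and AC50 values came from titrations.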

[3] = biological target: Cytochrome P450 1A2 (Homo sapiens) (UniProt P05177); assay: p450-cyp1a2 (AID 410; calls by dose curve; note: potency is the fitted concentration of half-maximal effect;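 for activity change, negative = inhibition: -100% = full effect of reference inhibitor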); conditions: recombinant CYP1A2, luciferin-ME demethylation, luminescence; series mostly up to 57 µM
Procedure, shortened: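 O-Demethylation of luciferin 6' methyl ether by human CYP1A2 is monitored as luciferase luminescence. Substrate sits at Km (100uM); enzyme is 20nM. Values are scaled to 57 uM furafylline as maximal inhibition.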

[4] = NFAT Signaling Pathway (AID 444); conditions: Jurkat NFAT-bla M1, carbachol, beta-lactamase ratio, 5 h; at 7.69 µM (top of the series) unless noted;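 note: carbachol stimulus at about its EC50 of 1 µM final; % is set by controls: 0 for no effect and ±100 for the full control effect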
Procedure, shortened: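 Jurkat cells carrying an NFAT-driven β-lactamase reporter and co-transfected muscarinic M1 receptor were treated with compound plus carbachol (1 uM final, an EC50 level) for 5 h at 37 °C. CCF4 loading followed for 1 h at RT; 460/530 nm ratio gave %activity.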

[5] = Stat Signaling Pathway (AID 446); conditions: ME-180 (cervical carcinoma) SIE beta-lactamase reporter, IL-6 stimulated, 5 h; at 7.69 µM (top of the series) unless noted;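 note: ME-180 cervical cancer cells given 40 pM IL-6 alongside compound; SIE-controlled beta-lactamase reporter measured as 460/530 nm FRET emission ratio; % is set by controls: 0 for no effect and ±100 for the full control effect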
Procedure, shortened: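 Compound effects on IL-6-induced STAT reporter activity were measured in ME-180 cells. After overnight culture, cells were co-treated with 40 pM IL-6 for 5 hrs before beta-lactamase substrate loading at room temperature.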

[6] = biological target: Glucocorticoid receptor (Homo sapiens) (UniProt P04150); assay: GR-EFC Redistribution (AID 451; calls by dose curve; note: potency is the fitted concentration of half-maximal effect); conditions: CHO-K1 GR-EFC translocation, beta-gal luminescence, 2 h
Procedure, shortened: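 CHO-K1 cells stably expressing nuclear-localized β-gal enzyme acceptor and GR fused C-terminally to the enzyme donor fragment; ligand-driven nuclear translocation restores β-gal by complementation. Compounds titrated up to 46 uM final, 2 h at 37 °C; luminescence read.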

[7] = biological target: Mitogen-activated protein kinase 10 (Mus musculus) (UniProt Q61831); assay: JNK3 AlphaScreen Assay (AID 530); conditions: JNK3 lysate, c-Jun phosphorylation; series mostly up to 57.1 µM;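 note: kinase came from lysate of stimulated human HepG2 cells; signal reports phosphorylation of biotinylated GST-cJun 1-79 at Ser73 with 10 µM ATP; % is set by controls: 0 for no effect and ±100 for the full control effect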
Procedure, shortened: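 Phosphorylation of biotinylated GST-cJun(1-79) at Ser73 is measured by AlphaScreen proximity luminescence. Enzyme is JNK3 in HepG2 lysates activated with interleukin-1beta and tumor necrosis factor alpha; ATP is 10 uM final.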

[8] = biological target: 3',5'-cyclic-AMP phosphodiesterase 4B (Homo sapiens) (UniProt Q07343); assay: qHTS Assay for Inhibitors of PDE-IV (AID 607; active = well fitted activation curve with a large enough effect in the main read-out, with a control signal flat, not every such curve was filed as active; note: % of control where 0% means no effect); conditions: HEK293 ACTOne CNG channel cells, membrane potential fluorescence; series mostly up to 22.9 µM
Procedure, shortened: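 ACTOne HEK293 cells carry a modified cAMP-gated CNG channel and express endogenous PDE4; plated 1000 cells/well, compounds up to 22.9 uM final. Membrane-potential dye fluorescence (ex 535/em 590) was read; parental cells received 10 uM forskolin + 100 uM RO 20-1724.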

[9] = qHTS Assay for Lipid Storage Modulators (AID 1519; calls by dose curve); conditions: Drosophila S3 cells, BODIPY lipid droplet/cell ratio, laser cytometry, cells loaded with oleic acid; for activity change, negative = inhibition: at 57.5 µM (top of the series)
Procedure, shortened: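 Cells seeded at 5,000 per well were treated with compounds over a concentration series and loaded with oleic acid (400 uM, as added). Lipid droplet fluorescence (488 nm excitation, 500-530 nm channel) was read by laser-scanning cytometry and normalized to 20 uM Triacsin C.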

[10] = Primary qHTS for small molecule stabilizers of the endoplasmic reticulum resident proteome: Secreted ER Calcium Modulated Protein (SERCaMP) assay (AID 1508630; active = well fitted curve in the direction sought with a large enough effect; an effect the other way counts as inactive or inconclusive; note: % is set by controls: 0 for no effect and ±100 for the full control effect); conditions: SH-SY5Y GLuc-SERCaMP (Gaussia luciferase released on ER calcium loss) secretion, thapsigargin, luminescence; series mostly up to 38.4 µM
Procedure, shortened: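 The SH-SY5Y reporter protocol was run at 3 concentrations up to 38.3 uM (primary) or 11 concentrations (follow-up): 16 h compound, 100 nM thapsigargin for 4 h, then extracellular luciferase luminescence.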

[11] = biological target: Cytochrome P450 3A4 (Homo sapiens) (UniProt P08684); assay: qHTS Assay for Inhibitors and Substrates of Cytochrome P450 3A4 (AID 884; active = well fitted curve in the direction sought with a large enough effect; an effect the other way counts as inactive or inconclusive; note: potency is the fitted concentration of half-maximal effect; nearly all actives have a fitted effect of over 50% in size); conditions: recombinant CYP3A4, Luciferin-PPXE luminescence; series mostly up to 57.1 µM
Procedure, shortened: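 Luminescent readout of luciferin produced by CYP3A4 (20 nM) dealkylation of Luciferin-PPXE, 25 uM (its KM). NADPH-driven reaction ran 60 min at RT after 10 min compound preincubation; data scaled to 57 uM ketoconazole as 100% inhibition.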

[12] = biological target: Cytochrome P450 3A4 (Homo sapiens) (UniProt P08684); assay: qHTS Assay for Activators of Cytochrome P450 3A4 (AID 885; active = well fitted curve in the direction sought with a large enough effect; an effect the other way counts as inactive or inconclusive; note: nearly all actives have a fitted effect of over 65% in size); conditions: recombinant CYP3A4, Luciferin-PPXE luminescence, 60 min; series mostly up to 57.1 µM
Procedure, shortened: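 CYP3A4 activity: Luciferin-PPXE O-dealkylation, 25uM substrate, 200mM KPO4, RT throughout. Read-out is luciferase luminescence; higher values reflect activation.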

[13] = Confirmation and Secondary Assay for Modulators of Hemoglobin Beta Chain Splicing at IVS2 654 locus (AID 910; active = well fitted curve in the direction sought with a large enough effect; an effect the other way counts as inactive or inconclusive;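 note: per-well total GFP intensity by laser scanning cytometry after 2-day treatment; % of control where 0% means no effect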); conditions: HeLa EGFP-654 splicing reporter, GFP fluorescence, 48 h; series mostly up to 38.3 µM
Procedure, shortened: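 HeLa cells stably carrying EGFP interrupted by mutant beta-globin IVS2-654 intron (CMV-driven) were treated with compound for 2 days at 37C; corrected splicing was scored as total peak GFP intensity per well (488 nm excitation, 500-520 nm emission).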

[14] = Confirmation and Secondary Assay for Modulators of Hemoglobin Beta Chain Splicing at IVS2 705 locus (AID 930; active = well fitted curve in the direction sought with a large enough effect; an effect the other way counts as inactive or inconclusive;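 note: HeLa cells stably expressing the EGFP-705 splicing reporter; GFP fluorescence per well restored by corrected splicing of the IVS2-705 intron in EGFP; % of control where 0% means no effect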); conditions: HeLa EGFP-705 splicing reporter, GFP fluorescence, 48 h; series mostly up to 38.3 µM
Procedure, shortened: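 Splice-correction reporter: EGFP cDNA split by beta-globin intron 2 bearing the 705 mutation, stably in HeLa. Compound incubation 2 days, 37C; fluorescent objects 5-250 µm summed per well.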

[15] = biological target: Ubiquitin carboxyl-terminal hydrolase 1 (Homo sapiens) (UniProt O94782); assay: Inhibitors of USP1/UAF1: Pilot qHTS (AID 504865; active = well fitted curve in the direction sought with a large enough effect; an effect the other way counts as inactive or inconclusive;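 note: rhodamine fluorescence freed from ubiquitin-rhodamine substrate followed over time; top concentration of the series differs between compounds; % is set by controls: 0 for no effect and ±100 for the full control effect; nearly all actives have a fitted effect of over 35% in size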); conditions: purified USP1/UAF1, Ub-rhodamine cleavage fluorescence; series mostly up to 54.9 µM
Procedure, shortened: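 USP1/UAF1 complex at 1 nM preincubated 15 min at room temperature with compound, then Ub-Rho substrate added at 150 nM final. Fluorescence (480/540 nm) read kinetically in 50 mM HEPES pH 7.8, 0.5 mM EDTA, 1 mM TCEP, 0.1 mg/ml BSA, 0.01% Tween-20.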

[16] = measured here: cell count channel max response
[17] = measured here: lipid channel max response

Chain of Cytochrome P450 1A2 (Homo sapiens) (P05177 whole entry, looked up): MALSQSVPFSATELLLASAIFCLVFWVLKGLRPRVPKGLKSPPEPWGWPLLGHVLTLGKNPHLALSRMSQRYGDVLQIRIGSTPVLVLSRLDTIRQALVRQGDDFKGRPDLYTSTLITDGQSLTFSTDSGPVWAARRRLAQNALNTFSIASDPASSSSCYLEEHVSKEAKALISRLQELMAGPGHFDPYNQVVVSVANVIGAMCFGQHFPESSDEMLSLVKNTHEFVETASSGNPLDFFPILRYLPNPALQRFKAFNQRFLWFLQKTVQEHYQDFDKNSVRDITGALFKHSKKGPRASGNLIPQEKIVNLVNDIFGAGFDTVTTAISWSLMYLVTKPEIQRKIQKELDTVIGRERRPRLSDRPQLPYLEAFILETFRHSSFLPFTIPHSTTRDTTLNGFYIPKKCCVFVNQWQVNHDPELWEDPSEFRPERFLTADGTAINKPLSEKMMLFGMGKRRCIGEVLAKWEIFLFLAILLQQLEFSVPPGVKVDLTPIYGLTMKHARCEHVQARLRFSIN
Chain of Lysosomal acid glucosylceramidase (Homo sapiens) (P04062 whole entry, looked up): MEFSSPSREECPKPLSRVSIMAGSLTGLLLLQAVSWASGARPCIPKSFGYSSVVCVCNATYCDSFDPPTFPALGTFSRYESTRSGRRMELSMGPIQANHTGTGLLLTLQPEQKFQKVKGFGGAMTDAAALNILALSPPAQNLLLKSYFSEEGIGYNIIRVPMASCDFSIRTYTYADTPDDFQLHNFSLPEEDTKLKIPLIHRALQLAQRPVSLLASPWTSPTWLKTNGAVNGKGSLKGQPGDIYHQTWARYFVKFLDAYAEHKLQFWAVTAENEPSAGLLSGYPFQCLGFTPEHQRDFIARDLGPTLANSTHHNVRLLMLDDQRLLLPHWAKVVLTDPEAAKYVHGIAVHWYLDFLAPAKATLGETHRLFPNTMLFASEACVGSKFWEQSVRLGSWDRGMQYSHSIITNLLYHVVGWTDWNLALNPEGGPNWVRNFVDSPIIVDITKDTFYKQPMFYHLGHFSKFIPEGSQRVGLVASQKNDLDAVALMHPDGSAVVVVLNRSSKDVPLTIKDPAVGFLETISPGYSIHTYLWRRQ
Chain of 3',5'-cyclic-AMP phosphodiesterase 4B (Homo sapiens) (Q07343 whole entry, looked up): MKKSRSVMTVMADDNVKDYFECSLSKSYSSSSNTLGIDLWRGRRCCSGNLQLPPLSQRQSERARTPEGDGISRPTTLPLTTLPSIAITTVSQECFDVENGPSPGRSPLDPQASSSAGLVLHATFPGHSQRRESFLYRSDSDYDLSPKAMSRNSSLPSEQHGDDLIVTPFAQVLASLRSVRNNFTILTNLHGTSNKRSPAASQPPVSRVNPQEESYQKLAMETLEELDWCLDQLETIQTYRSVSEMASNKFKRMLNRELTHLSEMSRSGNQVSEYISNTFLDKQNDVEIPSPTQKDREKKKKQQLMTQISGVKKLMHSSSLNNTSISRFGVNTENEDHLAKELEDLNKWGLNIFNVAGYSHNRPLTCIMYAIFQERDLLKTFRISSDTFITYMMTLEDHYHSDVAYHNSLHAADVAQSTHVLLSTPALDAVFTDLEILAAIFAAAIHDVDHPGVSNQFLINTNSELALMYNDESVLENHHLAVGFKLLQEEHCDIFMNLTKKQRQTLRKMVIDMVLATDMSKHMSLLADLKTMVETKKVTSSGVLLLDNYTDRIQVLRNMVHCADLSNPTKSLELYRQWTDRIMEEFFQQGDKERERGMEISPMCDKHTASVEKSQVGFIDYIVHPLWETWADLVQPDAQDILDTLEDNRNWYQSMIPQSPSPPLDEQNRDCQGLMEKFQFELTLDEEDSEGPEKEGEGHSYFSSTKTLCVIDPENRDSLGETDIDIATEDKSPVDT
Chain of Glucocorticoid receptor (Homo sapiens) (P04150 whole entry, looked up, the tested form may be a part): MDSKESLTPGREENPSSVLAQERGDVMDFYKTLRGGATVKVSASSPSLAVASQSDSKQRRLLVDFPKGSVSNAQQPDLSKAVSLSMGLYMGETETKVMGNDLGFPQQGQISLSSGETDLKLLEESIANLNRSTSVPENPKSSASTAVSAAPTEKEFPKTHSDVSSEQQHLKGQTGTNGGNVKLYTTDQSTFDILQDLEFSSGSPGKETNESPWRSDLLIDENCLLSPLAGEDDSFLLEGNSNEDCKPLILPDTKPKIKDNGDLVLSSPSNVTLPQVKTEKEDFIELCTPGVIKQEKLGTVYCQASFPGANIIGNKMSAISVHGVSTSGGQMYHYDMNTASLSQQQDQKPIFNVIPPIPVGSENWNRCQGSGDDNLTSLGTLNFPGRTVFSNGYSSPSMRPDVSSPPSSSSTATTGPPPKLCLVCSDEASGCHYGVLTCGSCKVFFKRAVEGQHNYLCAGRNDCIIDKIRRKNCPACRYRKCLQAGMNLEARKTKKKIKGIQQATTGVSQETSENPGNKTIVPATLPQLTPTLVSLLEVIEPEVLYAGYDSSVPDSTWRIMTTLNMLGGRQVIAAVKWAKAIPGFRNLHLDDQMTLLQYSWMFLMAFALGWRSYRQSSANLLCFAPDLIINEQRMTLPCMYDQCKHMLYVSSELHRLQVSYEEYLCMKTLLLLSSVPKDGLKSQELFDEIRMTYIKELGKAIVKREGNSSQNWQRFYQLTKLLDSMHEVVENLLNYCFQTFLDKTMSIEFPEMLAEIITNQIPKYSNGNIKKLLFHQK
Chain of Cytochrome P450 3A4 (Homo sapiens) (P08684 whole entry, looked up): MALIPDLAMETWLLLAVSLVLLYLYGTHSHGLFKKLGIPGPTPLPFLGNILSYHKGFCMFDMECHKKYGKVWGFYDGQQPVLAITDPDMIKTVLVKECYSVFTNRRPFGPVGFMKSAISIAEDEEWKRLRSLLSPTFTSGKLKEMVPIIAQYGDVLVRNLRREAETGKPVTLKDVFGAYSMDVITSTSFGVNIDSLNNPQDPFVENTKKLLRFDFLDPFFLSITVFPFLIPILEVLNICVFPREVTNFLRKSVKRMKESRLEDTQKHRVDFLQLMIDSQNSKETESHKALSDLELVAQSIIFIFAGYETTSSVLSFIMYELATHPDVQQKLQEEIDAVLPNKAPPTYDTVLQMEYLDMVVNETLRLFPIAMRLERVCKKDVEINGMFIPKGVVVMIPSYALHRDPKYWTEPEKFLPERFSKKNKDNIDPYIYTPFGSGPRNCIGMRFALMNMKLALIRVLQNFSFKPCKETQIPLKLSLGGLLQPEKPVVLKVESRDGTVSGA
Chain of Ubiquitin carboxyl-terminal hydrolase 1 (Homo sapiens) (O94782 whole entry, looked up): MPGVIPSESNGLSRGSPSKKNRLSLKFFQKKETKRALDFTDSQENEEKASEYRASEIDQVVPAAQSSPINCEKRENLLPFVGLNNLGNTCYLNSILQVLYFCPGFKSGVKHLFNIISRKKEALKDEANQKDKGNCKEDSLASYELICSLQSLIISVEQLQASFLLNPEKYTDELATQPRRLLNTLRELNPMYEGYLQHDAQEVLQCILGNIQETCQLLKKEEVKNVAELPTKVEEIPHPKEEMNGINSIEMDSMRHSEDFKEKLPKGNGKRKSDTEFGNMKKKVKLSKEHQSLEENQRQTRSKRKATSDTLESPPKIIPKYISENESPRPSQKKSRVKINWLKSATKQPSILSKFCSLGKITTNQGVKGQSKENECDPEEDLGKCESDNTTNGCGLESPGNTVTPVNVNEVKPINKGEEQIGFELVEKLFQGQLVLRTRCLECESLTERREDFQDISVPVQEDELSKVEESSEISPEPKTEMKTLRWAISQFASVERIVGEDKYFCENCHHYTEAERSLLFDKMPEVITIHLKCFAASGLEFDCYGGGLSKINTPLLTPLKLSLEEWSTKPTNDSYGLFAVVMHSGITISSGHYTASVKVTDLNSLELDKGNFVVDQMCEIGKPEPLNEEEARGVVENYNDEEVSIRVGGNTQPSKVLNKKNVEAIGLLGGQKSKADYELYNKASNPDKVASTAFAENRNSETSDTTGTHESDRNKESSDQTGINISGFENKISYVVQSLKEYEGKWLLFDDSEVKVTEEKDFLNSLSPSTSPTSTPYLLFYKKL

Cc1noc(C)c1C(=O)N1CCC2(CC1)CN(c1ncccn1)C2
24.4%: max response [9, 17]
inactive: Potency [1] > 11.4 µM | activity change, negative = inhibition [2] -8.73% | Potency [3] | activity change, negative = inhibition [4] 13.3% | activity, negative = inhibition [5] 2.57% | Potency [6] > 46 µM | outcome [7] | Potency [8] | activity change, negative = inhibition [9] 6.33% | Potency [10]
15.3%: max response [9, 16]

COc1ccc(NC(=O)N2CC3(CCN(C(=O)c4ccco4)CC3)C2)cc1
8.8%: max response [9, 17]
inactive: Potency [1] > 11.4 µM | activity change, negative = inhibition [2] -4.09% | Potency [3] | activity change, negative = inhibition [4] 3.69% | activity, negative = inhibition [5] -3.56% | Potency [6] > 46 µM | outcome [7] | Potency [8] | activity change, negative = inhibition [9] 5.26% | Potency [10]
0.813%: max response [9, 16]

COC(=O)N1CCC2(CCN(Cc3cc(C(F)(F)F)cc(C(F)(F)F)c3)CC2)CC1
inactive: Potency [1] > 11.4 µM | activity change, negative = inhibition [2] -23.4% | Potency [3] | activity change, negative = inhibition [4] -22.9% | activity, negative = inhibition [5] 0.155% | Potency [6] > 46 µM | outcome [7] | activity change, negative = inhibition [9] 2.7% | Potency [10]
-2.08%: max response [9, 16]
2.77%: max response [9, 17]

COCC(=O)N1CCC2(CC1)CCN(c1ccccn1)CC2
0.785%: max response [9, 16]
4.41%: max response [9, 17]
inactive: Potency [1] > 11.4 µM | activity change, negative = inhibition [2] -16.4% | Potency [3] | activity change, negative = inhibition [4] -3.68% | activity, negative = inhibition [5] -8.73% | Potency [6] > 46 µM | outcome [7] | Potency [8] | activity change, negative = inhibition [9] 2.07% | Potency [10]

CN1CCCC2(CCN(C(=O)c3cccn3C)CC2)C1
inactive: Potency [1] > 11.4 µM | activity change, negative = inhibition [2] -4.17% | Potency [3] | activity change, negative = inhibition [4] -4.14% | activity, negative = inhibition [5] 7.29% | Potency [6] > 46 µM | outcome [7] | Potency [8] | activity change, negative = inhibition [9] 1.86% | Potency [10]
11.8%: max response [9, 16]
16.9%: max response [9, 17]

COc1ccc(C(=O)N2CCC[C@@]3(CCN(C(=O)Nc4ccccc4)C3)C2)cc1
inactive: Potency [1] > 11.4 µM | activity change, negative = inhibition [2] -19.4% | activity change, negative = inhibition [4] 12.1% | activity, negative = inhibition [5] -4.43% | Potency [6] > 46 µM | outcome [7] | Potency [8] | activity change, negative = inhibition [9] 10.7% | Potency [10]
active: Potency [3] 15.8 µM
8.67%: max response [9, 16]
24.1%: max response [9, 17]

CC(C)NC(=O)N1CCC2(CC1)CCN(C(=O)c1csnn1)CC2
5.7%: max response [9, 17]
inactive: Potency [1] > 11.4 µM | activity change, negative = inhibition [2] -2.2% | Potency [3] | activity change, negative = inhibition [4] 6.85% | activity, negative = inhibition [5] -6.49% | Potency [6] > 46 µM | outcome [7] | Potency [8] | activity change, negative = inhibition [9] 1.46% | Potency [10]
-0.0052%: max response [9, 16]

COCC(=O)N1CCC2(CC1)CN(Cc1cc(C(F)(F)F)cc(C(F)(F)F)c1)C2
17.9%: max response [9, 17]
inactive: Potency [1] > 11.4 µM | activity change, negative = inhibition [2] 11% | activity change, negative = inhibition [4] 23.6% | activity, negative = inhibition [5] -2.63% | Potency [6] > 46 µM | outcome [7] | Potency [8] | activity change, negative = inhibition [9] -7.21% | Potency [10]
active: Potency [3] 25.1 µM
25.1%: max response [9, 16]

COc1ccccc1-c1nccc(-n2ccnc2)n1
27.4%: max response [9, 17]
inactive: Potency [1] > 11.4 µM | activity change, negative = inhibition [2] 10.1% | activity change, negative = inhibition [4] -2.21% | activity, negative = inhibition [5] 11.9% | Potency [6] > 46 µM | outcome [7] | Potency [8] | Potency [12] | outcome [13] | outcome [14] | activity change, negative = inhibition [9] 10.5% | Potency [15] | Potency [10]
active: Potency [3] 0.158 µM | Potency [11] 1.58 µM
15.1%: max response [9, 16]

COc1ccc(C(=O)N2CCC3(CC2)CN(C(=O)Nc2ccccc2)C3)cc1
inactive: Potency [1] > 11.4 µM | activity change, negative = inhibition [2] -1.19% | activity change, negative = inhibition [4] 22.2% | activity, negative = inhibition [5] -10.2% | Potency [6] > 46 µM | outcome [7] | Potency [8] | activity change, negative = inhibition [9] 5.49% | Potency [10]
8.4%: max response [9, 16]
17.6%: max response [9, 17]
active: Potency [3] 25.1 µM

COCC(=O)N1CCC2(CC1)CN(C(=O)Nc1cccc(F)c1)C2
inactive: Potency [1] > 11.4 µM | activity change, negative = inhibition [2] -27.6% | Potency [3] | activity change, negative = inhibition [4] 9.78% | activity, negative = inhibition [5] -2.66% | Potency [6] > 46 µM | outcome [7] | Potency [8] | activity change, negative = inhibition [9] 8.39% | Potency [10]
17.5%: max response [9, 16]
29%: max response [9, 17]

Cc1noc(C)c1C(=O)N1CCC2(CC1)CN(C(=O)Nc1cccc(F)c1)C2
inactive: Potency [1] > 11.4 µM | activity change, negative = inhibition [2] 6.42% | Potency [3] | activity change, negative = inhibition [4] 19.9% | activity, negative = inhibition [5] 0.457% | Potency [6] > 46 µM | outcome [7] | Potency [8] | activity change, negative = inhibition [9] 1.43% | Potency [10]
-7.63%: max response [9, 16]
-0.901%: max response [9, 17]

CC(=O)N1CCC2(CCCN(c3ccccn3)C2)CC1
28%: max response [9, 17]
19.4%: max response [9, 16]
inactive: Potency [1] > 11.4 µM | activity change, negative = inhibition [2] 4.59% | Potency [3] | activity change, negative = inhibition [4] 3.45% | activity, negative = inhibition [5] -5.49% | Potency [6] > 46 µM | outcome [7] | Potency [8] | activity change, negative = inhibition [9] 5.15% | Potency [10]

O=C(c1csnn1)N1CCC2(CC1)CCN(c1ncccn1)CC2
-0.155%: max response [9, 16]
6.88%: max response [9, 17]
inactive: Potency [1] > 11.4 µM | activity change, negative = inhibition [2] -14.3% | Potency [3] | activity change, negative = inhibition [4] 1.39% | activity, negative = inhibition [5] -5.07% | Potency [6] > 46 µM | outcome [7] | Potency [8] | activity change, negative = inhibition [9] 4.97% | Potency [10]
